# An excerpt weighted towards active compounds, which were near 10% of everything screened.
# KinaseGlo FLuc – Counterscreen for Luciferase (Kinase-Glo TM) Inhibition; Potency, µM (doses to about 38.3 µM), inactives show at the top dose activity change, negative = inhibition, hits mostly inhibitors; hit rate 0.28% among 200,000; Luciferin 4-monooxygenase (Photuris pensylvanica), Q27757; Kinase-Glo luciferase, ATP luminescence, 8 min; active = well fitted inhibition curve with a large enough effect; inconclusive = small, poorly fitted or top-dose-only effect; also: potency is read from the fitted curve at half-maximal effect; nearly all actives have a fitted effect of over 60% in size
#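 Kinase-Glo luciferase light output from ATP and luciferin was measured with 10 uM ATP, within the enzyme's linear range. Buffer: 50 mM imidazole pH 7.2, 50 mM KCl, 7 mM MgCl2, 0.01% Tween 20, 0.05% BSA; luminescence read after 8 min at ambient temperature.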
# PNC assembly inh – High Content Assay for Compounds that inhibit the Assembly of the Perinucleolar Compartment; PC3M PTB-GFP, PNC prevalence imaging, 16 h; hits give low values; activity change (PNC), negative = inhibition, % at 10 µM; AID 2417, 2010; hit rate 3.1% among 140,000;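 active = readout at or below -70, meaning at least 70% loss of cells showing the perinucleolar compartment, a nuclear body marking cancer cells; inconclusive = readout between -30 and a set limit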;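 also: plate controls were DMSO wells for no effect and camptothecin positive control wells for full effect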
#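 Read-out is percentage of cells bearing a perinucleolar compartment, from automated 20x imaging of fixed, Hoechst-stained PC3M PTB-GFP cells. Cells were seeded 4 h, then exposed 16 h to compound (23 nl of library stock) in duplicate plates.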
# ALDH1A1 inh – qHTS Assay for Inhibitors of Aldehyde Dehydrogenase 1 (ALDH1A1) | AID 1030, 2008 | Potency, µM (highest dose often 75.3 µM), inactives show at the highest dose activity, negative = inhibition, usual class: inhibitors | Purified ALDH1A1, NADH fluorescence, propionaldehyde substrate | hit rate 7.3% among 220,000 | Aldehyde dehydrogenase 1A1 (Homo sapiens), P00352;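 also: potency is read from the fitted curve at half-maximal effect; plate controls were no enzyme wells and a reference inhibitor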
# Target sequence (P00352 whole entry, looked up): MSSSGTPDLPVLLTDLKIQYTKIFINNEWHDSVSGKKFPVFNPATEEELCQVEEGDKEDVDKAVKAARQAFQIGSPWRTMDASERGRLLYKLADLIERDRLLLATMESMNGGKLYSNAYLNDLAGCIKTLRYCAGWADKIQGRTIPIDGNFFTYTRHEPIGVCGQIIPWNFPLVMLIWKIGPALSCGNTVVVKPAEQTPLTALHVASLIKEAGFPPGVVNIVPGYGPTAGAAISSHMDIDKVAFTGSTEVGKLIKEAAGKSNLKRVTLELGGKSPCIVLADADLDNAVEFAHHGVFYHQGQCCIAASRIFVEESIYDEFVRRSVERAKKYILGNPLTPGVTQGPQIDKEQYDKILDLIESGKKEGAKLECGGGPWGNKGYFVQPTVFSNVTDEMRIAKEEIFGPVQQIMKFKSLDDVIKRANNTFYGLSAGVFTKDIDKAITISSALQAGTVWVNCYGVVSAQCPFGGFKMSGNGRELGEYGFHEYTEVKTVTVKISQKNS
# Lamin A splicing – qHTS Assay for Modulators of Lamin A Splicing | HeLa LMNA splicing GFP/RFP minigene ratio, 48 h | Potency, µM (top dose mostly 46.1 µM), for inactives: at the highest dose ratio change, negative = inhibition, usual class: inhibitors | hit rate 0.01% among 200,000 | AID 1487, 2009; active = well fitted inhibition curve with a large enough effect in the signal ratio, with a control signal flat, not every such curve was filed as active; inconclusive = small, poorly fitted or top-dose-only effect, or effect the other way, or a change in a side signal; the % refers to the signal ratio; also: potency is read from the fitted curve at half-maximal effect
#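 S3 HeLa cells stably expressing lamin A-EGFP splicing minigene plus DsRed2, 600 cells/well, 48 h compound exposure at 37C. Laser-scanning cytometry; analysed as GFP (500-530 nm)/RFP (575-640 nm) total intensity ratio; 0.5% DMSO vehicle.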
# HPGD inh – qHTS Assay for Inhibitors of HPGD (15-Hydroxyprostaglandin Dehydrogenase) | purified HPGD, NADH fluorescence kinetic, PGE2 substrate | Potency, µM, inactives show top-dose activity change, negative = inhibition, usual class: inhibitors | hit rate 4.3% among 150,000; also: potency is read from the fitted curve at half-maximal effect
# Target sequence (P15428 whole entry, looked up): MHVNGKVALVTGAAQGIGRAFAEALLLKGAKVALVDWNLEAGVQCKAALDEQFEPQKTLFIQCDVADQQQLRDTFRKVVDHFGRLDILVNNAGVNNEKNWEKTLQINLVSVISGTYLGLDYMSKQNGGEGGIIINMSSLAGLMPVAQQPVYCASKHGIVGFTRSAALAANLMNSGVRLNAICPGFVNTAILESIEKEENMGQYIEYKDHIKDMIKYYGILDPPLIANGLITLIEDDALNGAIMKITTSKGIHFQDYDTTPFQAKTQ
#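 NADH formation kinetics: reaction with 30 uM PGE2 and 1 mM NAD+ (final), 20 nM enzyme, Tris-HCl pH 8 with Tween 20, after 15 min compound preincubation at room temperature. Fluorescence change, last versus first of five reads.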
# Starred values were filed as active, the others as inactive; ? = inconclusive; . = no result given; [ ] = another dose, or the depositor's remark. Unless noted, calls follow the shape of the dose curve; as a rule, active = well fitted inhibition curve with a large enough effect (not every such curve was filed as active); inconclusive = small, poorly fitted or top-dose-only effect, or another doubt; inactive = no such curve, though single readings can be large or run the other way. Unless noted, % is scaled to controls: 0 for no effect and ±100 for the full control effect.
SMILES,KinaseGlo FLuc,PNC assembly inh,ALDH1A1 inh,Lamin A splicing,HPGD inh
CCCN1C(=O)/C(=C/c2ccc(C)o2)SC1=Nc1ccc(OC)cc1,-2%,31,3.5µM*,?,25µM*
Clc1cc(Cl)c2nc(N3CCCCC3)sc2c1,-8%,3,22µM*,-7%,22µM*
COCCn1c(SCC(=O)Nc2ccc(S(N)(=O)=O)cc2)nc2ccccc21,-3%,46,4%,-3%,-5%
Cc1cc(NC(=S)N(CCN2CCCCC2)Cc2ccco2)ccc1Cl,0%,.,7.9µM*,?,.
CC(C)(C)NC(=S)NNC(=O)c1ccncc1,3%,-114*,9%,5%,13µM*
CC(C)OCCCNC(=O)c1sc(=S)n(C)c1N,1%,22,-96%,0%,28µM*
O=C(N/N=C\C=C\c1ccco1)c1cc(-c2ccc3ccccc3c2)n[nH]1,-3%,5,0%,?,32µM*
C=CCC(C)(O)CCc1ccccc1 (stereo not drawn),-1%,.,0%,.,3%
COc1ccc(C2=Nn3c(nnc3-c3ccco3)SC2)cc1OC,1%,-7,?,?,?
O=C(CN(Cc1ccco1)C(=O)CNS(=O)(=O)c1ccc(F)cc1)NCCc1ccccc1,1%,34,4%,-4%,-7%
CCOc1ccc(Cn2c(CNS(=O)(=O)c3ccc(Cl)s3)nc3cccnc32)cc1,.,.,.,-12%[46 µM],.
CCOc1ccc(C(=O)NCc2ccc3c(c2)CCN3C(=O)c2ccc(Cl)cc2)cc1,.,.,.,-13%[46 µM],.
COc1cc(NC(=S)NCc2cccnc2)cc(OC)c1,-2%,-92*,4%,3%,-13%
COc1ccc(-c2c(C(C)=O)c(C)nc3sc4c(=O)[nH]nnc4c23)cc1,0%,26,?,16%,18µM*
COc1cccc(CNC(=O)Cn2c(=O)ccc3cc(S(=O)(=O)N4CCCC4)ccc32)c1,.,.,.,9%[46 µM],.
CN(C(=O)CSc1nc2ccc(NC(=O)COc3ccccc3Cl)cc2s1)c1ccccc1,.,.,.,4%[46 µM],.
CSCC[C@H](C=O)NC(=O)[C@H](CC(C)C)NC(=O)[C@H](CC(C)C)NC(C)=O,2%,.,8%,.,-3%
CCN(CC)C(NC(=O)Cc1ccccc1)C(Cl)(Cl)Cl (stereo not drawn),-1%,-8,?,6%,14µM*
CC1(C)CC(=O)C(C=NCC(N)=O)=C(O)C1,-7%,4,-18%,-9%,-2%
Cc1cc(C)c2nc(N3CCC(C(=O)N4CCCC4)CC3)sc2c1,-3%,20,-12%,?,13µM*
CCn1c(-c2cc(C3CC3)nc3ccccc23)n[nH]c1=S,10%,-6,?,17%,13µM*
CC(=O)c1cnc2cc(-c3ccc(C)cc3)nn2c1C,0%,-100*,?,-3%,?
N#CCCS(=O)(=O)c1nnnn1-c1ccccc1,-4%,?,0.45µM*,?,?
COc1cc(C(=O)NCC2CCCO2)cc(OC)c1OC (stereo not drawn),-3%,-22,9%,-13%,0%
O=C(O)[C@H]1C[C@@H](CP(=O)(O)O)CCN1,-4%,.,?,.,-2%
SMILES,KinaseGlo FLuc,PNC assembly inh,ALDH1A1 inh,Lamin A splicing,HPGD inh
CCCCC/C=C\C/C=C\C/C=C\CCCCCCC(=O)NCC(=O)O,2%,.,3%,.,-6%
O=C1Nc2cc(C(=O)N3CCc4ccccc4C3)ccc2S/C1=C\c1ccccc1,2%,-13,?,?,16µM*
Nc1ccccc1-c1nc2ccccc2[nH]1,-8%,-83*,?,-1%,?
CCCCn1c(SCc2ccc(Cl)cc2)nc2c1c(=O)[nH]c(=O)n2C,-3%,-13,28µM*,20%,?
COc1nc(N/N=C/c2cc3c(cc2Br)OCO3)nc(N2CCOCC2)n1,.,-22,7.9µM*,-1%,.
Cc1c(C(=O)NC2CCCCC2)sc2nc3ccc(N)cc3n12,-2%,.,-15%,.,-14%
COc1ccc(-c2nc(CCNC(=O)Cc3ccc(F)cc3)cs2)cc1,.,.,.,-2%[46 µM],.
COc1cccc(-c2nn3c(=O)cc(CN4CCN(S(=O)(=O)c5ccc(C)cc5)CC4)nc3s2)c1,.,.,.,6%[46 µM],.
Cc1cc(Cl)c(S(=O)(=O)N2CCSCC2)cc1OCC(=O)NC1CCCCC1,6%,-9,7.9µM*,?,-15%
Cc1cc(N2CCN(C)CC2)nc2ccc(NC(=O)Nc3ccccc3Br)cc12,.,.,.,-18%[46 µM],.
O=C(NCc1ccccc1F)C1CCN(Cc2cc3ccccc3n2Cc2cccc(Cl)c2)CC1,.,.,.,-8%[46 µM],.
CCN(CC)S(=O)(=O)c1ccc(N=NC2=C(O)CC(C)(C)CC2=O)cc1,-3%,38,2.5µM*,?,-13%
Cc1ccc(C(C)C)c(OC(C)C(=O)NCC2(N(C)C)CCCCC2)c1 (stereo not drawn),.,.,.,1%[46 µM],.
COc1ccc(S(=O)(=O)Nc2cccc(-c3ccc(N4CCCCCC4)nn3)c2)c(OC)c1,.,.,.,10%[46 µM],.
Cc1ccccc1OCC(=O)Nc1cccc(C(=O)OCc2cc(=O)n3c(C)csc3n2)c1,.,.,.,-19%[46 µM],.
CCn1c(C)nc2cc(C(=O)N/N=C/c3ccc(O)c(O)c3O)ccc21,-4%,.,1.4µM*,.,.
Cc1cc([N+](=O)[O-])c(C)cc1-c1ccc(/C=N/NC(=O)Cn2nnnc2N)o1,-1%,.,15µM*,-5%[9.22 µM],.
O=C(NC(=S)Nc1ccccc1)c1cc(-c2ccccc2)nc2ccccc12,-5%,?,1.3µM*,-31%,20µM*
O=C(OCc1nnc(-c2ccccc2)o1)c1ccc(S(=O)(=O)NCc2ccco2)cc1,-3%,27,15%,-8%,11µM*
Cc1ccc2[nH]c(=O)c(CN(CCCN3CCOCC3)C(=O)Nc3cccc(Cl)c3)cc2c1,0%,?,-11%,-13%,-2%
COc1ccc(OC)c(NC(=O)CC2SC(=N)N(c3ccccc3)C2=O)c1 (stereo not drawn),0%,.,-11%,.,.
CCOC(=O)C1CCN(S(=O)(=O)c2cc3c4c(c2)CC(=O)N4CCC3)CC1,.,.,.,0%[46 µM],.
CC1CCCCC1NC(=O)c1cncc(Br)c1 (stereo not drawn),-4%,-81*,-6%,-5%,-2%
CCOC(=O)[C@@H](O)Cc1cnc2ccccc2n1,-2%[7.66 µM],.,-14%[13.5 µM],.,0%
CCOCCc1nn2c(=O)cc(COC(=O)C3CCCCC3)nc2s1,.,.,.,-8%[46 µM],.
COc1cc(C)ccc1OCCSc1nc2ccc(NC(=O)c3ccccc3F)cc2s1,.,.,.,17%[46 µM],.
COc1ccc(C(C)=O)cc1COc1ccc([N+](=O)[O-])c(C)c1,1%,.,?,.,.

# Source: PubChem (National Center for Advancing Translational Sciences (NCATS))
